Pol iota inh: inhibitors of human DNA polymerase iota. Q9UNA4. Pol iota fluorescent replication assay, 10 min. Potency, µM (highest dose often 115 µM), inactives show at the top dose activity, negative = inhibition, hits mostly inhibitors. 390,000 compounds, 1% hits. AID 588590
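Fluorescent replication assay read twice, at 0 min and 10 min after adding 50 nM (final) substrate. Enzyme (10 nM) and compounds were first incubated 15 min at room temperature; enzyme-free buffer wells were negative controls.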
POLB inh: DNA polymerase beta (human) inhibition; P06746; Pol beta primer extension/strand displacement, fluorescence kinetic; Potency, µM (titrated, usually from 114 µM), without a hit: at the highest dose activity change, negative = inhibition, usual class: inhibitors; 340,000 compounds, 1.3% hits; AID 485314; further: on the % scale 0 is the no-effect control and ±100 the full control effect
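Human Pol beta at 10 nM; strand-displacement substrate 50 nM final. Compound exposure 15 min at room temperature before start, reaction 10 min at room temperature.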
POLK inh: blocks human DNA polymerase kappa activity. Q9UBT6. purified Pol kappa, fluorescent DNA synthesis assay, 10 min. Potency, µM (doses to about 107 µM), for inactives: at the top dose activity, negative = inhibition, usual class: inhibitors. 400,000 compounds, 0.53% hits; further: on the % scale 0 is the no-effect control and ±100 the full control effect
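Here, compound and 10 nM enzyme are combined for 15 min at room temperature; adding 50 nM substrate (final) starts DNA synthesis, tracked by fluorescence at 0 and 10 min against buffer-only wells.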
L3MBTL1 block: blocks human L3MBTL1 | AlphaScreen L3MBTL1–H3K9me1 peptide binding | AID 485360 | 230,000 compounds, 0.66% hits | Potency, µM (highest dose often 57.1 µM), for the others: at the top dose activity, negative = inhibition, usual class: inhibitors | Q9Y468; further: on the % scale 0 is the no-effect control and ±100 the full control effect; nearly all actives have a fitted effect of over 60% in size
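Displacement of a biotinylated histone H3(1-15) peptide monomethylated at Lys9 (75 nM) from L3MBTL1 (50 nM) was measured by AlphaScreen after a 30 min room-temperature compound incubation; cefsulodin titration served as intraplate control.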
POLH inh: DNA polymerase eta (human) inhibition; Q9Y253; recombinant Pol eta, fluorescent DNA replication assay; Potency, µM (titrated, usually from 114 µM), without a hit: at the highest dose activity change, negative = inhibition, hits mostly inhibitors; 390,000 compounds, 1.2% hits; further: on the % scale 0 is the no-effect control and ±100 the full control effect
Target sequence (Q9Y253 whole entry, looked up): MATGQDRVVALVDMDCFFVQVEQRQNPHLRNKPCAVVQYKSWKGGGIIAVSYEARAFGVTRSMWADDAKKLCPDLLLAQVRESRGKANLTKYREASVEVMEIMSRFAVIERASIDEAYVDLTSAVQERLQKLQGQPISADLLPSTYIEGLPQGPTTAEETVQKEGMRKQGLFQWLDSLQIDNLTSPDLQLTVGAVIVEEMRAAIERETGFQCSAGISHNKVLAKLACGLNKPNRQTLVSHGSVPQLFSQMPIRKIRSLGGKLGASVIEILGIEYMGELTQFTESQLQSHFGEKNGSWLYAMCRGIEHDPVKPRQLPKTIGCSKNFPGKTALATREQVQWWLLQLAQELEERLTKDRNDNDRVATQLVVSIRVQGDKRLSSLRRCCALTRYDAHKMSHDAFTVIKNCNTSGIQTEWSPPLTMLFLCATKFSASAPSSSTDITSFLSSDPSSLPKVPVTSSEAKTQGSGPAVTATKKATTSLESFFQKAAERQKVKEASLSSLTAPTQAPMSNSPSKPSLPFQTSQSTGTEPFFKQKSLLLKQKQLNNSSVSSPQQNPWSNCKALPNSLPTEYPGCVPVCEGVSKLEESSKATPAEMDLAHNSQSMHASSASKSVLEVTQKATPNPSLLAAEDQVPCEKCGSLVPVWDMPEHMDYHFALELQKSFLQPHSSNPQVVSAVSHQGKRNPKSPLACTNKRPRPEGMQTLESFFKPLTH
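Fluorescent replication assay: 50 nM final substrate added after a 15 min room-temperature compound preincubation with 10 nM enzyme. Signal taken at 0 min and again at 10 min.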
* marks the source's active call; other numbers are inactive results; ? = inconclusive; / = not tested or not shown; [ ] = another dose, or the depositor's remark. This is a sample that favours compounds with a hit; in the whole collection about 2.4% have one here. The call rests on the fitted dose curve; in most records, active means well fitted curve in the direction sought with a large enough effect; inconclusive means small, poorly fitted or top-dose-only effect, or another doubt; inactive means no such curve, though single readings can be large; an effect the other way counts as inactive or inconclusive. Potency means the concentration at half of the fitted maximal effect.

SMILES	Pol iota inh	POLB inh	POLK inh	L3MBTL1 block	POLH inh
CCn1c(SCC(=O)NCc2ccco2)nnc1-c1ccncc1	/	-24%	/	-10%	/
Cc1c(Cl)cnc(NC(=O)COC(=O)c2ccc3c(c2)OCO3)c1Cl	72%	5%	-4%	-19%	?
CCOC(=O)CNC(=O)c1ccc(-c2nn(C)c(=O)c3ccccc23)cc1	23%	1%	-3%	/	-21%
C=C[C@H](CC(C)C)N(Cc1ccccc1)S(=O)(=O)N(Cc1ccccc1)[C@H](C=C)CC(C)C	22%	/	-21%	/	/
COc1ccc(-c2nc3ccccc3s2)cc1NC(=O)COc1cccc(C)c1	?	1%	?	/	12%
Cc1cc(C)c2c(CC(=O)Nc3c(C(=O)Nc4ccc(Cl)cc4)oc4ccccc34)coc2c1	-25%	17%	-3%	/	-8%
CCc1ccc(/C=C2\SC(=S)N(CCCC(=O)Nc3ccccc3C(=O)O)C2=O)cc1	71µM*	?	5%	/	?
O=[N+]([O-])c1cc(CN2CCN(c3ccccc3)CC2)c(O)c2ncccc12	38%	23%	-24%	4µM*	-12%
CCC1=NN2C(=N)/C(=C\c3ccc(SCc4ccco4)o3)C(=O)N=C2S1	22µM*	13µM*	?	/	16µM*
COc1cc(C(c2c(C)[nH][nH]c2=O)c2c(C)[nH][nH]c2=O)ccc1OC(=O)c1cccc([N+](=O)[O-])c1	10µM*	10%	-17%	-7%	-7%
COc1cccc(Cn2c(Oc3cc(C)cc(C)c3)nc3c2c(=O)n(C)c(=O)n3C)c1	5%	0%	-1%	/	-17%
O=c1oc(-c2ccc(O)c(O)c2)cc2cccc(O)c12	?	/	?	-15%	35µM*
CCOc1cc(CNc2ccc(O)cc2)ccc1OCc1ccc(Cl)cc1Cl	8.9µM*	?	-13%	?	18µM*
Cc1cccc(NC(=O)CN2C(=O)N/C(=C/c3ccc(C)s3)C2=O)c1	-14%	0%	-17%	12%	-7%
COc1ccc(CC(=O)Nc2ccc(S(=O)(=O)Nc3cc(C)on3)cc2)cc1OC	3%	7%	-9%	-1%	-9%
CSCc1nc2sc(C(=O)Nc3nc(C)cs3)c(C)c2c(=O)[nH]1	?	-3%	-25%	-12%	32µM*
Cc1ccc(S(=O)(=O)N2CCCN(C(=O)c3cc4ccccc4[nH]3)CC2)cc1	78%	-1%	-10%	/	-1%
Cc1ccc(CCNC(=O)c2ccc(Cn3c(=O)c4cccn4c4cccnc43)cc2)cc1	79µM*	?	-17%	/	?
COc1ccccc1/C=C/C=N/NC(=O)c1ccc2nc[nH]c2c1	/	35µM*	/	/	/
O=C(Nc1nnc(S(=O)(=O)N2CCc3ccccc32)s1)c1cccc(Cl)c1	14%	4%	-18%	/	89µM*
Cc1oc(-c2ccc(Cl)cc2)nc1CS(=O)CC(=O)NCCc1ccccc1 (configuration not stated)	-22%	-7%	-2%[60.1 µM]	/	5%
CCCN(CCC)C(=O)Cn1nnc2sc(-c3ccccc3)cc2c1=O	38%	14%	-12%	/	/
C=CCn1c(SCC(=O)Nc2ccc(-c3nc4ccc(C)cc4s3)cc2)nnc1-c1ccncc1	-18%	?	-30%	-9%	-6%
COc1ccc(CCNC(=O)CN(c2cc(C(F)(F)F)ccc2Cl)S(C)(=O)=O)cc1	9%	3%	-6%	/	-19%
COc1ccc(NC(=O)c2cc3c(=O)n(Cc4ccco4)ccc3nc2C)c(OC)c1	-17%	16%	-2%	/	6%
SMILES	Pol iota inh	POLB inh	POLK inh	L3MBTL1 block	POLH inh
Cc1cccc(NC(=O)Cc2cccs2)n1	5%	40µM*	-33%	/	11%
COc1ccccc1/C=C1/C(=O)N(c2ccccc2)N=C1C	?	1%	-6%	/	13%
CN(CC(=O)Nc1ccccc1Cl)C(=O)COC(=O)c1cccs1	3%	/	-14%	-1%	-17%
O=C(CCCN1C(=O)c2ccccc2C1=O)Nc1sc2c(c1C(=O)NCc1ccco1)CCC2	?	20µM*	-13%	/	-3%
CCOc1cc(/C=C2/C(=N)N3C(=NC2=O)SN=C3S(=O)(=O)CC)ccc1OC(=O)c1ccco1	?	-9%	4%	/	79µM*
O=C(Nc1ccc(C2=NCCN2)cc1)c1ccc(C(=O)Nc2ccc(C3=NCCN3)cc2)c([N+](=O)[O-])c1	10µM*	2.2µM*	45µM*	?	?
S=C(Nc1ccccc1)Nc1nc2ccccc2n1CCOc1ccc(Cl)cc1	6%	31%	-1%	11µM*	-13%
